# Experimental data from PubChem BioAssay (Tox21).
# Where “and” joins values, the source holds several entries; their conditions need not be identical. Equal entries are not always repeated. Records with an inconclusive call do not appear. Entries that show only a call come without a potency. The source holds several records for some structures; these can differ, active in one and inactive in another. Calls of active or inactive are those of the source. Calls follow the shape of the dose curve; as a rule, active = well fitted activation curve with a large enough effect in the repeat runs; inconclusive = weak or mixed curves; inactive = flat fitted curve, though single readings scatter.
# Assay: A CellTox Green Cytotoxicity Assay to monitor cytotoxicity in HepG2 cells - 32 hour (AID 1224883); also: nearly all actives have a fitted effect of over 50% in size
# Conditions: CellTox Green fluorescence; series mostly up to 76.8 µM; cytotoxicity increase: at the top concentration
# From the text: National Center for Advancing Translational Sciences [NCATS]
# NIH Chemical Genomics Center [NCGC]
# U.S. Environmental Protection Agency [EPA]
# National Institutes of Environmental Health Sciences [NIEHS]
# National Toxicology Program [NTP]
# Cell-based models are critical for drug discovery. Determining the natural cytotoxic effects resulting from test compounds is an essential research activity. A CellTox Green Cytotoxicity Assay to monitor cytotoxicity in real time of continues cell culture during 40 hours of the compound treatment was used to screen Tox21 10K library compounds in HepG2 cells. CellTox Green Cytotoxicity Assay is a nonlytic, homogeneous, biofluorescent method to measure cytotoxicity in cell culture after experimental manipulation. The assay system uses a proprietary asymmetric cyanine dye that is excluded from viable cells but preferentially stains the dead cell's DNA. […] Viable cells produce no appreciable increases in fluorescence. Therefore, the fluorescence signal produced by the binding interaction with dead cell DNA is proportional to cytotoxicity.
# The mixture of HepG2 cell suspension and reagents were dispensed at 600cells/6 ul/well in 1536-well tissue culture treated black solid bottom plates using a Multidrop dispenser. After the assay plates were incubated at a 37 C/5% CO2 incubator for 5 hours, 23 nL of compounds dissolved in DMSO, positive and negative controls was transferred to the assay plate by a pintool work station. The plates were incubated at 37 C for 40 hours. The fluorescence intensity were measured at 0h, 8h, 16h, 24h, 32h and 40h time points using ViewLux plate reader during compound treatment.
# Potency is read from the fitted curve at half-maximal effect.
Structure (SMILES),Potency,cytotoxicity increase
CC(C)(C)CC(C)(C)c1ccc(O)c(-n2nc3ccccc3n2)c1,inactive,–
NC(=O)NO,inactive,–
C=CC(=O)NC(C)(C)CS(=O)(=O)O,inactive and 24.5 µM (active),–
COCCOCCOC,–,0.756% (inactive)
COc1cc2c(c(OC)c1OC)-c1ccc(OC)c(=O)cc1[C@@H](NC(C)=O)CC2,60.9 µM (active) and inactive,–
CC(C)(C)NCC(O)c1ccc(O)c(CO)c1 (stereo not given),inactive,–
COC(=O)c1ccc(C=O)cc1,inactive,–
C[C@]12CC[C@@H]3c4ccc(O)cc4C[C@@H](CCCCCCCCCS(=O)CCCC(F)(F)C(F)(F)F)[C@H]3[C@@H]1CC[C@@H]2O (stereo not given in full),inactive,–
NC(=O)N1c2ccccc2C=Cc2ccccc21,inactive,–
Cc1cccc(C)c1O,inactive,–
CN(C)C=O,inactive,–
Nc1cccc(N)c1,inactive,–
O=c1cc[nH]c(=O)[nH]1,inactive,–
C[C@]12CC[C@@H]3c4ccc(O)cc4CC[C@H]3[C@@H]1CCC2=O,inactive,–
COCC(C)N (stereo not given),–,-0.124% (inactive)
COc1cc(O)c(C(=O)c2ccccc2)cc1S(=O)(=O)O,inactive,–
O=C(OCc1ccccc1)c1ccccc1,inactive,–
Oc1cccc(O)c1,inactive,–
CC(=O)OC/C=C(C)/C=C/C=C(C)/C=C/C1=C(C)CCCC1(C)C,inactive,–
CCOC(=O)C(C)(C)Oc1ccc(Cl)cc1,inactive,–

Structure (SMILES),Potency,cytotoxicity increase
CO[C@H]1C=CO[C@@]2(C)Oc3c(C)c(O)c4c(O)c(c(/C=N/N5CCN(C)CC5)c(O)c4c3C2=O)NC(=O)/C(C)=C\C=C[C@H](C)[C@H](O)[C@@H](C)[C@@H](O)[C@@H](C)[C@H](OC(C)=O)[C@@H]1C,inactive,–
COc1cc(C=O)ccc1O,inactive,–
CCCCCCCC(=O)OCC(O)CO (stereo not given),–,-9.9% (inactive)
C#C[C@]1(O)CC[C@H]2[C@@H]3CCc4cc(O)ccc4[C@H]3CC[C@@]21C,21.7 µM (active) and 43.6 µM (active),–
N[C@@H](Cc1c[nH]c2ccccc12)C(=O)O,inactive,–
CCN1CCCC1=O,inactive,–
C/C=C/c1ccc(O)c(OC)c1,inactive,–
CC1(C)O[C@@H]2[C@@H](CO[C@@]3(COS(N)(=O)=O)OC(C)(C)O[C@@H]23)O1,inactive,–
COC(=O)C1CCC(C(=O)OC)CC1 (stereo not given),inactive,–
C[C@]12C=CC(=O)C=C1CC[C@@H]1[C@@H]2C(=O)C[C@@]2(C)[C@H]1CC[C@]2(O)C(=O)CO,inactive,–
O=C(O)CCCCC1CCSS1 (stereo not given),inactive,–
C=C(C)OC(C)=O,–,-3.58% (inactive)
O=C1CCCCCN1,–,-0.834% (inactive)
CCCCNC(=O)NS(=O)(=O)c1ccc(N)cc1,inactive,–
CCCCCCCCCCCCCCCCCC(=O)OCC(O)CO (stereo not given),inactive,–
OC[C@@H](O)[C@@H](O)[C@H](O)[C@H](O)CO,inactive,–
C[C@]12C[C@H](O)[C@H]3[C@@H](CCC4=CC(=O)CC[C@@]43C)[C@@H]1CC[C@@H]2C(=O)CO,inactive,–
CC(C)=CCC/C(C)=C/CO,inactive,–
CC1=NN(c2ccccc2)C(=O)C1,inactive,–
Cc1c(N(C)C)c(=O)n(-c2ccccc2)n1C,inactive,–
